About 810 (0.84%) of roughly 97,000 compounds were called active. No stated cut-off is given here; in the data, active means inhibition above about 19%; inactive means the rest. Shown is part of a subset that was picked to be rich in actives.
Molecular target: Focal adhesion kinase 1 (Homo sapiens) (UniProt Q05397)
Experiment: human PTK2 enzyme activity blockers – biochemical, primary screen (AID 727);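 further: 0% = DMSO and 100% = reference compound high control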
Conditions: biochemical FAK kinase activity assay; stronger effect = higher value;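 tested at 7 µM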

Sequence of Focal adhesion kinase 1 (Homo sapiens) (Q05397 whole entry, looked up): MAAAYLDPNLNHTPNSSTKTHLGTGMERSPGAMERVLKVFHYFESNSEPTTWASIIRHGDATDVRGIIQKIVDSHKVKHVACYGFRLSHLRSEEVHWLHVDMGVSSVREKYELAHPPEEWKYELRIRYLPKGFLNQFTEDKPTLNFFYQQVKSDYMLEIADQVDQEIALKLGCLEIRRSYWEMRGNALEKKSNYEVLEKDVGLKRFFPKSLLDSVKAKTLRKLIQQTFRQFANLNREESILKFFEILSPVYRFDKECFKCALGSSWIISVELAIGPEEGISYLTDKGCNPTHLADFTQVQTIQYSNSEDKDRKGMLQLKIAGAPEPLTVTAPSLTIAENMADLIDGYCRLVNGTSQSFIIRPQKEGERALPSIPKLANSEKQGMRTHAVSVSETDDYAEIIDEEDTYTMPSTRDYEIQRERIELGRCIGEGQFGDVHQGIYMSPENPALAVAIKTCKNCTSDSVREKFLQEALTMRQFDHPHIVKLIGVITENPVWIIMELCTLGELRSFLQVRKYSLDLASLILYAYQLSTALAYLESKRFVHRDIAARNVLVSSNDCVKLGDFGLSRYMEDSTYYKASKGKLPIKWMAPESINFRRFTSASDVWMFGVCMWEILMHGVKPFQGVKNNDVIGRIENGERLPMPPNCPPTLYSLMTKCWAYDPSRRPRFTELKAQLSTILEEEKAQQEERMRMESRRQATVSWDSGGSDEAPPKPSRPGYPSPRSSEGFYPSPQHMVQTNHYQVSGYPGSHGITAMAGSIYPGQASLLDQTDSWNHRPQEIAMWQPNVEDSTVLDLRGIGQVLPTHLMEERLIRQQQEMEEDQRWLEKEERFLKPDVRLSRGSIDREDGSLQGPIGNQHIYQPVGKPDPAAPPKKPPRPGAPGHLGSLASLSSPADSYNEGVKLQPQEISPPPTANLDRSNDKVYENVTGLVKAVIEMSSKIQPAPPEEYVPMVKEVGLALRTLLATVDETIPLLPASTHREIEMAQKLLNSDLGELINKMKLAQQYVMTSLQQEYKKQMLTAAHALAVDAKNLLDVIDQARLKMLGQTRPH

Compound	inhibition
O=C1C(=O)N(c2ccccc2)c2ccccc21	-1.97% (inactive)
Oc1ccccc1/C=N/n1c(-c2cccs2)n[nH]c1=S	29.4% (active)
CC(C)N1C(=S)SC(C)(C)C1n1oc(=O)n(-c2ccc(Cl)c(Cl)c2)c1=O (stereo not drawn)	1% (inactive)
CC(=O)NS(=O)(=O)c1ccc(NC(=O)/C=C/c2ccccc2Cl)cc1	-4.73% (inactive)
C=CCNc1nc(N)c(C(=C(C#N)C#N)c2ccccc2)s1	9.82% (inactive)
Cc1nc(NNC(=O)c2ccccc2)cc(-c2ccccc2)n1	-0.62% (inactive)
CCCCC(C(=O)OCC(=O)c1ccc(OC)cc1)N1C(=O)c2ccccc2C1=O (stereo not drawn)	0.79% (inactive)
COc1ccc(C2(CNC(=O)C(c3ccccc3)c3ccccc3)CCOCC2)cc1OC	1.78% (inactive)
COCCOC(=O)c1sc(=S)n(CCOC)c1N	0.4% (inactive)
CN(C)/C=C(\C#N)C(=O)c1cccnc1Oc1ccc(F)cc1F	-5.85% (inactive)
Cc1ccc(NC(=S)NC(=O)c2ccc(-c3ccccc3)cc2)c(C)c1	1.93% (inactive)
Nc1c(-c2ccc(F)cc2)cnc2ncnn12	19.1% (active)
COC(=O)c1ccccc1NC(=O)CSc1nnnn1C	-1.15% (inactive)
COc1ccccc1OCCNc1cc(N2CCOCC2)ccc1[N+](=O)[O-]	0.07% (inactive)
Cc1nn(C)cc1CNC(=O)Nc1ccc(Cl)cc1	0.55% (inactive)
O=C(c1ccc(Cl)c(Cl)c1)N1CCCC1	-2.15% (inactive)
Oc1ccc(-c2onc3ccc(Cl)cc23)cc1	5.87% (inactive)
Cc1nc2ccccc2c(-c2ccccc2)c1C(=O)c1ccccc1	0.7% (inactive)
COC(=O)CN(C(=S)Nc1ccc(Cl)cc1)C1CC(=O)N(c2ccc(OC)cc2)C1=O (stereo not drawn)	1.24% (inactive)
OC(C#CCN1CCOCC1)(c1ccccc1)C1CCCCC1 (stereo not drawn)	0.89% (inactive)
CCN(CC)S(=O)(=O)c1cc([N+](=O)[O-])ccc1NNC(=O)Nc1ccccc1	22.7% (active)
CN(C)CCNC(=O)Nc1cccc(Cl)c1Cl	-0.62% (inactive)
C=CCn1c(=O)c2ccccc2n2c(SCC(=O)N3CCCc4ccccc43)nnc12	5.22% (inactive)
COCCn1c(C)cc(C(=O)CSc2ncnc3sc4c(c23)CCC4)c1C	83.3% (active)
Cc1ccc(SCC(=O)NC(=O)NCc2ccco2)c(C)c1	6.63% (inactive)

Compound	inhibition
CCN(CC)S(=O)(=O)c1cccc(C(=O)Nc2ccccc2)c1	7.09% (inactive)
O=C(c1ccccn1)c1ncc(C(F)(F)F)cc1Cl	-4.84% (inactive)
CCc1ccc2nc3sc(C(=O)Nc4nnc(CC)s4)c(N)c3cc2c1	33.3% (active)
COc1ccc(C(=S)Nc2ccccc2)cc1	-5.15% (inactive)
CCCSc1nsc(N)n1	-4.41% (inactive)
O=[N+]([O-])c1ccccc1NCc1ccc(Cl)cc1	1.41% (inactive)
Fc1ccc(-c2ccc(-c3nn4c(-c5ccco5)nnc4s3)o2)cc1	19.2% (active)
O=C(Cc1ncc(C(F)(F)F)cc1Cl)Nc1cccc(Br)c1	-7.54% (inactive)
COc1ccc(C2C=C(c3ccc(Br)cc3)Nc3nc(NS(C)(=O)=O)nn32)cc1 (stereo not drawn)	-9.88% (inactive)
CCCNC(=O)Nc1ccccc1C(=O)Nc1ccc(OC)cc1	4.85% (inactive)
CCOC(=O)C1=C(CN2CCc3ccccc32)NC(=O)NC1c1cc(C)ccc1C (stereo not drawn)	4.94% (inactive)
Cc1ccc(OCC(=O)N/N=C/c2ccncc2)cc1	1.58% (inactive)
Cc1cccc(COc2ccccc2/C=N/Nc2ccc([N+](=O)[O-])cc2)c1	14.6% (inactive)
C=CCn1c(SCc2c(C(=O)OC)sc(N)c2C(=O)OC)nnc1-c1ccc(Cl)cc1	1.31% (inactive)
O=C(CSc1nc2cccnc2n1Cc1ccccc1)N1CCc2ccccc21	1.41% (inactive)
O=[N+]([O-])c1ccc(Oc2ccc(F)cc2Br)c2ccncc12	19.1% (active)
COC(=O)c1ccc(NC(=O)C23CC4CC(C2)CC(n2cnc(Cl)n2)(C4)C3)cc1	2.71% (inactive)
CCn1c(SC)nc(O)c(C(c2ccc(OC)c(O)c2)c2c(O)nc(SC)n(CC)c2=O)c1=O	-2.86% (inactive)
Cc1cccc(N(C(=O)Cc2cccs2)C(C(=O)NC2CCCC2)c2ccsc2)c1 (stereo not drawn)	2.56% (inactive)
O=C1CSC2=NCN(c3ccccc3)CN12	3.72% (inactive)
CCOC(=O)c1cc(NC(=O)c2ccc(Cl)cc2)c(=O)oc1-c1ccccc1	-2.61% (inactive)
Cc1[nH]c2ccccc2c1C(=O)COC(=O)C(C)C	-1.84% (inactive)
O=C(/C=C/c1ccco1)Nc1ccc(Oc2ccccc2)cc1	0.45% (inactive)
CCN(c1ccccc1)S(=O)(=O)c1ccc(NC(=O)C(C)(C)C)cc1	-0.76% (inactive)
CCOC(=O)c1sc2nc(SC)nc(-c3ccccc3)c2c1N	2.16% (inactive)

Compound	inhibition
Cc1cccn2c(=O)c3cc(C#N)c(=O)n(CCCN4CCOCC4)c3nc12	2.6% (inactive)
Brc1ccc(/C=N/N2CCN(C3c4ccccc4-c4ccccc43)CC2)s1	-1.5% (inactive)
C[C@H](NC(=O)OC(C)(C)C)c1nnc(SCC(=O)Nc2ccc(Br)cc2)o1	-1.41% (inactive)
CCN1CCN(C(=O)C2(NC(=O)Nc3cccc(F)c3)CCCCC2)CC1	-0.58% (inactive)
CCn1c(SCC(=O)Nc2nc(C)cs2)nnc1C(C)NC(=O)c1ccccc1 (stereo not drawn)	-0.18% (inactive)
CS(=O)(=O)Nc1cccc(C2=NN(S(=O)(=O)c3ccccc3)C(c3cccs3)C2)c1 (stereo not drawn)	1.03% (inactive)
COc1cccc(/C=N/NC(=O)C(=O)N2CCCC2)c1	-2.37% (inactive)
Nn1c(Cc2cccc3ccccc23)nnc1SCC(=O)N1CC(=O)Nc2ccccc21	-1.43% (inactive)
O=c1c2ccccc2nc2n1C(CSCc1ccccc1)CS2 (stereo not drawn)	7.02% (inactive)
CC1(C)C2CCC13CS(=O)(=O)NC3C2 (stereo not drawn)	-2.12% (inactive)
Cc1ccc(CNC(=O)COc2ccc(S(=O)(=O)NC(C)C)cc2)cc1	-1.67% (inactive)
CC(=NCc1ccco1)c1c(C(F)(F)F)[nH]n(-c2nc3ccccc3s2)c1=O	5.23% (inactive)
CCOc1ccc(C(O)Cn2c(=N)n(CCN3CCCCC3)c3ccccc32)cc1 (stereo not drawn)	0.54% (inactive)
Cc1ccc2c(c1)N(CC(=O)N(Cc1ccccn1)Cc1ccco1)C(=O)C(C(C)C)O2 (stereo not drawn)	0.38% (inactive)
CCCC(C)C(=O)Nc1ccc(NC(C)=O)cc1 (stereo not drawn)	0.18% (inactive)
CCCNC(=S)N1CCC(NC(=O)C23CC4CC(CC(C4)C2)C3)CC1	0% (inactive)
CC(=NCc1ccco1)C1=C(O)c2ccccc2C1=O	27.9% (active)
Cc1ccc(S(=O)(=O)N(CC(=O)N/N=C/c2ccc(F)cc2)c2cccc3cccnc23)cc1	3.64% (inactive)
O=C(NC1CCN(C(=S)NCc2ccco2)CC1)c1ccc(F)cc1	2.16% (inactive)
CCOC(=O)CNC(=O)CSc1nnnn1-c1cc(C)ccc1C	-0.99% (inactive)
CCCCOc1ccc(N(CC(=O)NCC2CCCO2)C(=O)CCC(=O)Nc2cc(C)ccn2)cc1 (stereo not drawn)	-1.73% (inactive)
CCc1ccc(CNC(=O)C2CC(=O)N(CCc3ccc(C)cc3)C2)cc1 (stereo not drawn)	-1.09% (inactive)
Cc1nn(Cc2ccc(C(=O)N3N=C(C(F)F)CC3(O)C(F)F)cc2)c(C)c1[N+](=O)[O-] (stereo not drawn)	-1.38% (inactive)
COc1ccc(OCCCC(=O)Oc2ccc(OC)cc2)cc1	0.13% (inactive)
COc1ncnc2sc3c(c12)CCCC3	3.78% (inactive)

Compound	inhibition
Cc1cccc(N2CCN(C(=O)c3cnn4c(C(F)F)cc(-c5ccccc5)nc34)CC2)c1C	2.11% (inactive)
COc1cccc(C(=O)NNC(=O)c2ccccc2Br)c1	-3.7% (inactive)
COc1ccc(N/N=C2/CCCCC2=O)cc1	-0.48% (inactive)
O=C(Nc1ccc(Cl)cn1)c1cnn2cccnc12	5.62% (inactive)
CC(C)CC(N=C1NC(C)(C)Cc2ccccc21)C(=O)O (stereo not drawn)	-1% (inactive)
CCN(c1ccccc1)S(=O)(=O)c1ccc(C(=O)Nc2nccs2)cc1	1.43% (inactive)
Cc1cc(C)c2c3c(sc2n1)C(c1ccccc1)C(C#N)=C(N)O3 (stereo not drawn)	1.94% (inactive)
O=C(/C=C/c1ccco1)Nc1cccc(-c2nc3ccccc3[nH]2)c1	1.17% (inactive)
CC(C)(C)C(=O)Cn1c(NCCO)nc2ccccc21	1.69% (inactive)
O=C(Nc1cccc2ncccc12)c1ccc(-c2ccc(Cl)cc2Cl)o1	9.2% (inactive)
Cc1cccc(NC(=O)Cn2cc(C(=O)c3ccco3)c3ccccc32)c1	-4.82% (inactive)
Cc1cccc(NC(=O)c2cc(N3C(=O)CCC3=O)ccc2Cl)n1	-0.12% (inactive)
Cn1c(CCN2CCCCCC2)nc2cc(NC(=O)Nc3ccccc3)ccc21	22.2% (active)
Cc1cccc(-n2nc3c(c2NC(=O)c2ccc(Br)o2)CSC3)c1C	-10.1% (inactive)
CCN(CC)S(=O)(=O)c1ccc2c3c(cccc13)C(=O)S2	36% (active)
CCc1ccccc1NC(=O)CSc1nnc([C@@H](NC(=O)OC(C)(C)C)C(C)C)o1	-2.32% (inactive)
C=C(C)CNC(=S)/N=c1\scc(C)n1CC	-6.21% (inactive)
Cc1cccc(Nc2ccccc2C(=O)NCc2ccco2)c1C	-0.25% (inactive)
Cc1ccc(-c2nn(C(C)(C)C)c3ncnc(N)c23)cc1	38.8% (active)
COC(=O)c1c(NC(=O)c2cccs2)sc2c1CCCC2	-3.96% (inactive)
COc1ccc(NC(=O)ON=C2c3ccccc3-c3ccccc32)cc1	35% (active)
CCOc1ccc(NC(=O)CC2NCCNC2=O)cc1 (stereo not drawn)	0.06% (inactive)
COc1ccc(C2Nc3ccccc3C(=O)N2Cc2ccccc2)cc1Cn1nnc2ccccc21 (stereo not drawn)	1.35% (inactive)

From PubChem BioAssay AID727 (The Scripps Research Institute Molecular Screening Center, 2007)
